In PubChem BioAssay (NCATS):
Inconclusive results are not listed. Unmarked numbers belong to inactive results. The source made the active and inactive calls. Calls follow the shape of the dose curve; as a rule, active = well fitted cell-killing curve with a large enough effect; inconclusive = small, poorly fitted or top-dose-only effect, or effect the other way; inactive = no such curve, though single readings can be large or run the other way.

Tests used:
[1] = Quantitative High-Throughput drug screen in 47 multiple myeloma cell lines against the NCATS MIPE library collection: MM1R_ATCC cell viability assay (AID 1918981); also: nearly all actives have a fitted effect of over 35% in size; also: potency is read from the fitted curve at half-maximal effect
Outline: (§1)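 MIPE 4.0 approved/investigational drugs; 500 cells/well; 48 h 37 °C humidified 5% CO2; CTG luminescence readout; DMSO = 100%, media = 0% viability.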

[2] = Quantitative High-Throughput drug screen in 47 multiple myeloma cell lines against the NCATS MIPE library collection: LP1_DSMZ cell viability assay (AID 1918982); also: nearly all actives have a fitted effect of over 35% in size; also: potency is read from the fitted curve at half-maximal effect
Outline: as §1

[3] = Quantitative High-Throughput drug screen in 47 multiple myeloma cell lines against the NCATS MIPE library collection: KMS28PE_JCRB cell viability assay (AID 1918983); also: nearly all actives have a fitted effect of over 35% in size; also: potency is read from the fitted curve at half-maximal effect
Outline: as §1

[4] = Quantitative High-Throughput drug screen in 47 multiple myeloma cell lines against the NCATS MIPE library collection: KMS34_JCRB cell viability assay (AID 1918985); also: nearly all actives have a fitted effect of over 40% in size; also: potency is read from the fitted curve at half-maximal effect
Outline: as §1

[5] = Quantitative High-Throughput drug screen in 47 multiple myeloma cell lines against the NCATS MIPE library collection: OPM1_PLB cell viability assay (AID 1918989); also: nearly all actives have a fitted effect of over 40% in size; also: potency is read from the fitted curve at half-maximal effect
Outline: as §1

[6] = Quantitative High-Throughput drug screen in 47 multiple myeloma cell lines against the NCATS MIPE library collection: SKMM1_PLB cell viability assay (AID 1919863); settings: SKMM1 myeloma viability, CellTiter-Glo ATP, 48 h; viability: hits give low values; also: nearly all actives have a fitted effect of over 35% in size
Outline: as §1

[7] = Quantitative High-Throughput drug screen in 47 multiple myeloma cell lines against the NCATS MIPE library collection: U266_ATCC cell viability assay (AID 1919864); also: nearly all actives have a fitted effect of over 35% in size; also: potency is read from the fitted curve at half-maximal effect;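 as to viability (% of DMSO control): 0% = media-only wells without cells and 100% = DMSO-only wells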
Outline: as §1

[8] = Quantitative High-Throughput drug screen in 47 multiple myeloma cell lines against the NCATS MIPE library collection: XG6_PLB cell viability assay (AID 1919865); also: nearly all actives have a fitted effect of over 40% in size; also: potency is read from the fitted curve at half-maximal effect
Outline: as §1

[9] = Quantitative High-Throughput drug screen in 47 multiple myeloma cell lines against the NCATS MIPE library collection: XG1_PLB cell viability assay (AID 1919866); also: nearly all actives have a fitted effect of over 35% in size; also: potency is read from the fitted curve at half-maximal effect
Outline: as §1

[10] = Quantitative High-Throughput drug screen in 47 multiple myeloma cell lines against the NCATS MIPE library collection: VP6_DJ cell viability assay (AID 1919867); also: nearly all actives have a fitted effect of over 40% in size; also: potency is read from the fitted curve at half-maximal effect;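 as to viability (% of DMSO): 100% = DMSO-only wells and 0% = wells with media alone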
Outline: as §1

[11] = Quantitative High-Throughput drug screen in 47 multiple myeloma cell lines against the NCATS MIPE library collection: PE2_PLB cell viability assay (AID 1919869); also: nearly all actives have a fitted effect of over 35% in size; also: potency is read from the fitted curve at half-maximal effect
Outline: as §1

[12] = Quantitative High-Throughput drug screen in 47 multiple myeloma cell lines against the NCATS MIPE library collection: PCM6_Riken cell viability assay (AID 1919870); also: nearly all actives have a fitted effect of over 30% in size
Outline: as §1

[13] = Quantitative High-Throughput drug screen in 47 multiple myeloma cell lines against the NCATS MIPE library collection: RPMI8226_ATCC cell viability assay (AID 1919871); also: nearly all actives have a fitted effect of over 30% in size; also: potency is read from the fitted curve at half-maximal effect
Outline: as §1

[14] = Quantitative High-Throughput drug screen in 47 multiple myeloma cell lines against the NCATS MIPE library collection: OPM2_DSMZ cell viability assay (AID 1919872); also: nearly all actives have a fitted effect of over 30% in size; also: potency is read from the fitted curve at half-maximal effect
Outline: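 qHTS of the MIPE 4.0 collection: 500 myeloma cells/well, 48 h drug exposure at 37C in 5% CO2, then CellTiter-Glo for 5 min at room temperature before luminescence reading.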

[15] = Quantitative High-Throughput drug screen in 47 multiple myeloma cell lines against the NCATS MIPE library collection: KMS11_JCRBsus cell viability assay (AID 1919873); also: nearly all actives have a fitted effect of over 50% in size; also: potency is read from the fitted curve at half-maximal effect
Outline: as §1

[16] = Quantitative High-Throughput drug screen in 47 multiple myeloma cell lines against the NCATS MIPE library collection: KMS28BM_JCRB cell viability assay (AID 1919874); also: nearly all actives have a fitted effect of over 35% in size; also: potency is read from the fitted curve at half-maximal effect
Outline: as §1

[17] = Quantitative High-Throughput drug screen in 47 multiple myeloma cell lines against the NCATS MIPE library collection: OCIMY5_PLB cell viability assay (AID 1918988); also: nearly all actives have a fitted effect of over 65% in size; also: potency is read from the fitted curve at half-maximal effect
Outline: as §1

[18] = Quantitative High-Throughput drug screen in 47 multiple myeloma cell lines against the NCATS MIPE library collection: L363_DSMZ cell viability assay (AID 1918984); also: nearly all actives have a fitted effect of over 40% in size; also: potency is read from the fitted curve at half-maximal effect
Outline: as §1

[19] = Quantitative High-Throughput drug screen in 47 multiple myeloma cell lines against the NCATS MIPE library collection: UTMC2_PLB cell viability assay (AID 1919868); settings: CellTiter-Glo ATP luminescence, 48 h; viability (% of DMSO control): at 45.8 µM (top of the series); also: nearly all actives have a fitted effect of over 55% in size; also: potency is read from the fitted curve at half-maximal effect;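 as to viability (% of DMSO control): 100% = DMSO-only wells and 0% = media-only wells without cells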
Outline: as §1

[20] = Quantitative High-Throughput drug screen in 47 multiple myeloma cell lines against the NCATS MIPE library collection: OCIMY7_PLB cell viability assay (AID 1918987); settings: OCI-MY7 myeloma viability, CellTiter-Glo ATP, 48 h; viability (% of DMSO): at 45.8 µM (top of the series); also: potency is read from the fitted curve at half-maximal effect; nearly all actives have a fitted effect of over 65% in size
Outline: as §1

In the case of `CC(=Cc1ccccc1)C=C1SC(=S)N(CC(=O)O)C1=O`, the Potency [1] is reported as “inactive”, the Potency [2] is reported as “inactive” and the Potency [3] is reported as “inactive”. For the same compound, the Potency [4] was “inactive”, the Potency [5] was “inactive” and the viability [6] was 123%. The Potency [7] was “inactive”, the Potency [8] was “inactive” and the Potency [9] was “inactive”. The Potency [10] was “inactive”, the Potency [11] was “inactive” and the Potency [12] was “inactive”. The Potency [13] was “inactive”, the Potency [14] was “inactive” and the Potency [15] was “inactive”. The Potency [16] was “inactive”.
For `CC(C)n1cnc2c(NCCCCCCNC(=O)OC(C)(C)C)nc(NCCO)nc21`, the Potency [1] was 20.9 µM (active), the Potency [2] was 18.7 µM (active) and the Potency [3] was 18.7 µM (active). For the same compound, the Potency [17] was 29.6 µM (active), the Potency [5] was 20.9 µM (active) and the Potency [7] was 9.35 µM (active). For the same compound, the Potency [8] was 26.4 µM (active), the Potency [9] was 23.5 µM (active) and the Potency [13] was 14.8 µM (active).
In the case of `O=c1[nH]cnc2c1ncn2[C@H]1CC[C@@H](CO)O1`, the Potency [1] is reported as “inactive”, the Potency [2] is reported as “inactive” and the Potency [18] is reported as “inactive”. The Potency [17] was “inactive”, the viability [6] was 151% and the Potency [7] was “inactive”. For the same compound, the Potency [8] was “inactive”, the Potency [9] was “inactive” and the Potency [11] was “inactive”. The Potency [12] was “inactive”, the Potency [13] was “inactive” and the Potency [14] was “inactive”. For the same compound, the Potency [15] was “inactive”.
For `C[C@@H]1CCN(C(=O)CC#N)C[C@H]1N(C)c1ncnc2[nH]ccc12`, the Potency [1] was “inactive”, the Potency [2] was “inactive” and the Potency [3] was “inactive”. For the same compound, the Potency [17] was 13.2 µM (active), the Potency [5] was “inactive” and the Potency [19] was “inactive”. For the same compound, the Potency [14] was “inactive”.
In the case of `COc1ccc(Cc2nccc3cc(OC)c(OC)cc23)cc1OC`, the Potency [1] is reported as 23.5 µM (active), the Potency [3] is reported as 8.33 µM (active) and the Potency [4] is reported as 3.72 µM (active). For the same compound, the Potency [17] was 16.6 µM (active), the Potency [5] was 11.8 µM (active) and the Potency [8] was 13.2 µM (active). For the same compound, the Potency [9] was 14.8 µM (active), the Potency [19] was “inactive” and the Potency [13] was “inactive”. For the same compound, the Potency [14] was 11.8 µM (active), the Potency [15] was 18.7 µM (active) and the Potency [16] was 20.9 µM (active).
For `CCn1c(C(=O)N(C2CC2)C2CC2)cc2c3c(ncn3C)c(Nc3cc(C)n(C)n3)nc21`, the Potency [1] was “inactive”, the Potency [2] was “inactive” and the Potency [4] was “inactive”. The Potency [5] was 20.9 µM (active), the viability [6] was 128% and the Potency [8] was 13.2 µM (active). For the same compound, the Potency [10] was 29.6 µM (active), the Potency [11] was 16.6 µM (active) and the Potency [16] was “inactive”.
In the case of `CN(C)Cc1cccc(N=C(c2ccccc2)c2c(O)[nH]c3cc(C(=O)N(C)C)ccc23)c1`, the Potency [1] is reported as 4.69 µM (active), the Potency [3] is reported as 18.7 µM (active) and the Potency [18] is reported as 8.33 µM (active). For the same compound, the Potency [20] was 0.935 µM (active), the Potency [17] was 10.5 µM (active) and the Potency [5] was 18.7 µM (active). The Potency [7] was 18.7 µM (active), the Potency [8] was 18.7 µM (active) and the Potency [9] was 16.6 µM (active). For the same compound, the Potency [10] was 13.2 µM (active), the Potency [19] was 16.6 µM (active) and the Potency [11] was 20.9 µM (active). The Potency [13] was 10.5 µM (active).
